The results in this text go back to PubChem BioAssay (Tox21).

A number with no mark means an inactive call. The source made the active and inactive calls. Calls follow the shape of the dose curve; as a rule, active = well fitted curve in the direction sought with a large enough effect in the repeat runs; inconclusive = weak or mixed curves; inactive = flat fitted curve, though single readings scatter.
% is scaled to controls: 0 for no effect and ±100 for the full control effect.

The nature of this test: qHTS assay to test for compound auto fluorescence at 535 nm (green) in HepG2 cell free culture (AID 720686). To be noted: Cell-free medium, green autofluorescence 485/535 nm; series mostly up to 91.3 µM; fluorescence, % of fluorescein control: at the top concentration.
Regarding `Cc1c(Cl)c(=O)oc2cc(OP(=O)(OCCCl)OCCCl)ccc12`, the “fluorescence, % of fluorescein control” value is 0.0392% [at 46 µM].

Take `O=S(=O)(c1ccc(Cl)cc1)c1ccc(Cl)cc1`: the “fluorescence, % of fluorescein control” value was -0.112% [at 95.7 µM].

Turning to `N#C/C=C/C#N`, the “fluorescence, % of fluorescein control” value is 0.0355% [at 95.7 µM].

`O=C(CCl)C(Cl)Cl`: the “fluorescence, % of fluorescein control” value was -0.044%.

In the case of `C=CCC1=C(C)C(OC(=O)C2C(C=C(C)C)C2(C)C)CC1=O` (stereo not drawn), the “fluorescence, % of fluorescein control” value was 1.23% [at 95.7 µM].

For the compound `O=C/C(Cl)=C(/Cl)C(=O)O`, the compound was classed as inactive.

In the case of `Clc1ccc(C(c2ccccc2Cl)C(Cl)(Cl)Cl)cc1` (stereo not drawn), the compound was called inactive.

`Oc1ccc(C2(c3ccc(O)cc3)c3ccccc3-c3ccccc32)cc1`: the “fluorescence, % of fluorescein control” value was -0.0656%.

For the compound `CC(=O)O[C@H]1CC[C@@]2(C)C(=CC[C@@H]3[C@@H]2CC[C@]2(C)C(=O)CC[C@@H]32)C1`, the compound was classed as inactive.

Consider `CC(C)C1CCC(Cc2ccc(Cl)cc2)C1(O)Cn1cncn1` (stereo not drawn), for which the “fluorescence, % of fluorescein control” value is 0.0279%.

With `O=C(O)COc1nc(Cl)c(Cl)cc1Cl`, the “fluorescence, % of fluorescein control” value is 0.137% [at 95.7 µM].

`CC(C)[C@H](C(=O)O[C@H](C#N)c1cccc(Oc2ccccc2)c1)c1ccc(Cl)cc1`: the “fluorescence, % of fluorescein control” value was 0.0694%.

In the case of `CCCOCC(=Nc1ccc(Cl)cc1C(F)(F)F)n1ccnc1`, the “fluorescence, % of fluorescein control” value was -0.0011%.

Take `CCCN(CC)CC1COC2(CCC(C(C)(C)C)CC2)O1` (stereo not drawn): the “fluorescence, % of fluorescein control” value is -0.048%.

For the compound `C[C@@H]1CC[C@@]2(OC1)O[C@H]1[C@@H](O)[C@H]3[C@@H]4CC[C@H]5C[C@@H](O[C@@H]6O[C@H](CO)[C@H](O[C@@H]7O[C@H](CO)[C@@H](O)[C@H](O[C@@H]8OC[C@@H](O)[C@H](O)[C@H]8O)[C@H]7O[C@@H]7O[C@H](CO)[C@@H](O)[C@H](O[C@@H]8O[C@H](CO)[C@@H](O)[C@H](O)[C@H]8O)[C@H]7O)[C@H](O)[C@H]6O)[C@H](O)C[C@]5(C)[C@H]4CC[C@]3(C)[C@H]1[C@@H]2C`, the “fluorescence, % of fluorescein control” value was 0.0571% [at 95.7 µM].

With `C[C@]12CC[C@H]3[C@@H](CCC4=CC(=O)CC[C@@]43C)[C@@H]1CC[C@@H]2O`, the “fluorescence, % of fluorescein control” value is -0.0171%.

For the compound `ClC(Cl)=C(c1ccc(Cl)cc1)c1ccc(Cl)cc1`, the outcome was inactive.

`[Hg+2].[I-].[I-]`: the “fluorescence, % of fluorescein control” value was -0.0546%.

Regarding `CCCCCCCCCCCCBr`, the “fluorescence, % of fluorescein control” value was -0.0086%.

As for `CCN(CC)c1c([N+](=O)[O-])cc(C(F)(F)F)c(N)c1[N+](=O)[O-]`, the “fluorescence, % of fluorescein control” value was 0.189%.

Consider `CCCCCCCCCCCCCN1CC(C)OC(C)C1` (stereo not drawn), for which the “fluorescence, % of fluorescein control” value is 0.0669%.

`Oc1ccc(C2(c3ccc(O)cc3)CCCCC2)cc1`: the “fluorescence, % of fluorescein control” value was -0.0066%.

Consider `Oc1c(Br)c(Br)c(Br)c(Br)c1Br`, for which the “fluorescence, % of fluorescein control” value is 0.0489%.

Consider `O=c1[nH]c2ccccc2n1CCCN1CCC(n2c(=O)[nH]c3cc(Cl)ccc32)CC1`, for which the “fluorescence, % of fluorescein control” value is 0.205% [at 46 µM].

With `O=[N+]([O-])c1cc(C(F)(F)F)c(Cl)c([N+](=O)[O-])c1Cl`, the “fluorescence, % of fluorescein control” value is -0.015%.

As to `Cc1cc(N=Nc2ccccc2C)ccc1N`, the compound was called inactive.

For the compound `CC(C)CCCCCCCOP(=O)(Oc1ccccc1)Oc1ccccc1`, the “fluorescence, % of fluorescein control” value is 0.0181%.

As for `C=CC(=O)OCC(COC(=O)C=C)(COC(=O)C=C)COC(=O)C=C`, the “fluorescence, % of fluorescein control” value is 0.0157%.

As for `N#CNC#N`, the “fluorescence, % of fluorescein control” value was 0.0023% [at 95.7 µM].

For `CCCCCCCCCCCCCC[P+](CCCCCC)(CCCCCC)CCCCCC` (tested in a mixture with another compound), the “fluorescence, % of fluorescein control” value is 0.0467%.

As for `CC1(C)[C@H](C(=O)O[C@H](C#N)c2cccc(Oc3ccccc3)c2)[C@@H]1/C=C(\Cl)C(F)(F)F`, the “fluorescence, % of fluorescein control” value was 0.148%.

As to `BrC(Br)C(Br)(Br)Br`, the “fluorescence, % of fluorescein control” value is -0.133%.

`Fc1cccc(Cl)c1CCl`: the “fluorescence, % of fluorescein control” value was -0.0081%.

For the compound `Nc1ccc(Cc2ccc(N)c(Cl)c2)cc1Cl`, the “fluorescence, % of fluorescein control” value was -0.0695%.

With `O=c1ssc(Cl)c1Cl`, the “fluorescence, % of fluorescein control” value was -0.0648%.

In the case of `c1ccc(OCC2CO2)cc1` (stereo not drawn), the “fluorescence, % of fluorescein control” value was 0.0047%.

`CC(=O)C(Cl)(Cl)Cl`: the “fluorescence, % of fluorescein control” value was -0.329%.

`c1ccc2cc3c(cc2c1)-c1cccc2cccc-3c12`: the “fluorescence, % of fluorescein control” value was 0.0214%.
